Bioassay records as filed in PubChem.
An excerpt weighted towards active compounds, which were near 0.97% of everything screened.
ROCK2 inh: inhibitors of human Rho kinase 2; O75116; purified ROCK2, Kinase-Glo ATP depletion luminescence; inhibition, % at 6 µM; 60,000 tested, 0.35% active; AID 604;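 active = inhibition above the screen-wide mean inhibition plus 3 SD, cut at about 18% in these data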;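 also: plate controls were DMSO wells for no effect and Y-27632 control wells after no-enzyme background subtraction for full effect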
SK-BR-3 tox 24h: SK-BR-3 proliferation inhibitors | SK-BR-3 viability, CellTiter-Glo ATP luminescence, 24 h; active compounds read low | viability, % at 10 µM | 41,000 tested, 0.47% active | AID 847;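 active = viability at or below the median of all test compounds minus 3 SD, in both replicates if run twice, cut at about 45% in these data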;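 also: 100% = median untreated cell wells and 0% = median positive control drug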
PKA kinase inh: inhibitors of human protein kinase A. AID 524. PKA Kemptide phosphorylation, Kinase-Glo ATP luminescence. inhibition, % at 6 µM. 65,000 tested, 0.1% active;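 active = inhibition above the screen-wide mean inhibition plus 3 SD, cut at about 21% in these data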
mHtt clearance: mutant huntingtin protein clearance; inhibition, % at 1.5 µM; 47,000 tested, 0.42% active; HeLa Exon1htt(103Q)mCFP, aggregate imaging; zero = plate's median compound well;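 active = inhibition of aggregate fluorescence above about 70%, also judged a hit by eye on the cell image, limit read from the data, passing the limit was not always enough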;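 also: cells exposed to compound for three days before fixation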
Hsp90 block: displaces geldanamycin probe from tumor Hsp90 | 64,000 tested, 0.35% active | NCI-N417 lysate Hsp90, Cy3B-geldanamycin FP displacement | P07900 | inhibition, % at 30 µM | AID 429;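 active = inhibition above 50%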;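 also: 0% = tracer plus lysate wells and 100% = tracer alone without lysate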
MMP13 inh: MMP13 (human) collagenase inhibition | P45452 | MMP-13 fTHP FRET cleavage, Mca fluorescence | inhibition, % at 4 µM | 65,000 tested, 0.07% active | AID 570;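 active = inhibition above the mean of compound-free control plate wells plus 3 SD, cut at about 14% in these data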;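 also: 0% = DMSO wells and 100% = wells with reference MMP-13 inhibitor after basal subtraction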
Numbers without * were called inactive; / = no result shown.

SMILES	ROCK2 inh	SK-BR-3 tox 24h	PKA kinase inh	mHtt clearance	Hsp90 block	MMP13 inh
Cc1ccc(-c2nnn(CC(=O)Nc3ccccc3-c3ccccc3)n2)c(-n2cnnn2)c1	6	97	6	-16	-2	1
COc1cccc(C2(O)CCN(C(=O)C3CCC3)CC2)c1	4	80	6	/	2	1
Cc1onc(-c2ccccc2)c1C(=O)Nc1sc2c(c1C#N)CCC2	3	44*	10	/	/	0
COc1ccc(CSc2nc(C)cc(=O)[nH]2)cc1	3	/	10	-164	-2	25*
CS(=O)(=O)c1nc(-c2ccccc2)cc(C(F)(F)F)n1	/	28*	-2	/	/	-6
CC(=O)Nc1cnc2ccccc2n1	1	122	3	20	56*	-5
OCC(CO)(CO)N=Cc1c(O)ccc2ccccc12	4	/	3	-2	0	5
COC1(OC)N=C(N)C2(C#N)C(c3ccc(C)cc3)C12C#N (stereo unspecified)	11	81	14	-5	-1	-3
CCOC(=O)C1=C(C)N=C2SC(CC)C(=O)N2C1c1ccc(OC(C)=O)c(OCC)c1 (stereo unspecified)	/	/	8	/	0	2
N#Cc1c(/N=C/c2cccs2)sc2c1CCCCC2	25*	95	6	-3	-5	1
Cn1c(CSCc2ccc(Cl)cc2)nnc1SCC(=O)Nc1nccs1	/	/	/	-2	/	/
Cc1[nH]nc2c1C(c1ccc(-c3ccccc3C#N)o1)C(C#N)=C(N)O2 (stereo unspecified)	40*	70	8	/	-6	-2
COc1ccccc1C(=O)N1CCN(c2cccc(Cl)c2)CC1	/	40*	9	/	/	3
O=C1C(SCCO)=C(SCCO)C(=O)c2ccccc21	/	/	/	/	89*	/
Oc1ccc2ccccc2c1C=NC12CN3CCN(CN(C3)C1)C2	6	116	3	/	89*	5
COc1ccc(OC)c(N2C(=O)[C@@H]3C(c4ccccc4Cl)=NO[C@@H]3C2=O)c1	7	111	6	/	2	4
O=C(c1nc(-c2ccccc2)n(-c2ccccc2)n1)N1CCN(S(=O)(=O)c2ccccc2)CC1	3	/	3	/	-2	-7
N#CC(Cc1ccc(O)c(O)c1)C(=O)N1CCc2ccccc21 (stereo unspecified)	/	/	/	/	81*	/
COc1ccc(N2CCN(c3ncnc4nc[nH]c34)CC2)cc1	24*	/	16	/	3	3
CCCCn1nc(-c2ccccc2)c2nc3ccccc3nc21	/	/	/	74*	/	/
NC(=O)c1c(-c2cccs2)csc1N	21*	84	16	/	10	-2
Cc1cc(-c2cc(N)n(-c3ccccc3)n2)c(C)n1C1CCCC1	-2	43*	6	/	-9	1
CCOC(=O)c1sc(NC(=O)CSc2nnc(-c3ccc(OC)cc3)n2CCOC)nc1C	6	86	-2	52	85*	-1
CCCN1CCCc2cc(CN)ccc21	8	69	2	/	80*	-4
O=C1CC(=C2c3ccccc3-c3ccccc32)C(=O)N1CCCCN1CCN(c2ccccc2)CC1	/	/	/	49	/	/
SMILES	ROCK2 inh	SK-BR-3 tox 24h	PKA kinase inh	mHtt clearance	Hsp90 block	MMP13 inh
O=C(Nc1ccc(S(=O)(=O)Nc2cnc3ccccc3n2)cc1)c1ccc(Br)o1	6	80	4	15	-6	-23
COC(=O)c1ccccc1NC(=O)CN1CCN(C23CC4CC(CC(C4)C2)C3)CC1	-4	41*	3	/	-2	4
Cc1ccccc1C(=O)Nc1ccc(Cl)cn1	4	/	10	-26	-3	4
c1cnc2c(c1)ccc1cccnc12	/	/	/	/	-2	/
COc1ccc2c(c1)c(CC(=O)N1CCOCC1)c(C)n2C(=O)c1ccc(Cl)cc1	/	/	/	/	-3	/
COC(=O)c1ccccc1NC(=O)c1cnn2c(C(F)F)cc(C3CC3)nc12	0	83	-1	76*	-1	-2
COc1cc(NS(=O)(=O)CC(C)C)c2ncccc2c1	/	/	/	/	1	/
Nc1nc(Cl)nc2c1ncn2[C@@H]1O[C@H](COP(=O)(O)OP(=O)(O)OP(=O)(O)O)[C@H](O)C1O (stereo partly specified)	/	/	/	/	0	/
COc1cc(NCCCC(C)N)c2ncccc2c1 (stereo unspecified)	-9	23*	-15	22	97*	3
CCN1CCN(CCCNc2ncnc3nc[nH]c23)CC1	7	/	7	/	-3	7
Cc1ccc(S(=O)(=O)N(CC(=O)NCCC2=CCCCC2)Cc2ccccc2)cc1	/	/	/	38	/	/
CCC(C)C(=O)Nc1nc(C)c(-c2csc(Nc3cc(Cl)ccc3OC)n2)s1 (stereo unspecified)	/	/	/	72*	/	/
O=C(O)c1cc(O)c2c(c1)C(=O)c1cccc(O)c1C2=O	4	116	-1	/	139*	-1
COc1cc(NCCCC(C)O)c2ncccc2c1 (stereo unspecified)	/	/	/	/	1	/
N#C/C(=C\c1ccc(O)c(O)c1)C(=O)c1ccc(O)c(O)c1	/	/	/	/	87*	/
CCOC(=O)c1cn2c3c(c(F)c(F)c(F)c3c1=O)SC(N1CCCC1)=N2	-4	103	-4	/	-6	1
O=C1C2C3C=CC(C3)C2C(=O)N1CNc1ccc(O)cc1 (stereo unspecified)	10	97	7	/	61*	4
COc1ccc(N(C(=O)Cc2cccs2)C(C(=O)NC2CCCCC2)c2cccn2C)cc1OC (stereo unspecified)	/	/	/	94*	/	/
Cn1cccc1C(C(=O)NC1CCCCC1)N(C(=O)Cc1cccs1)c1ccc2c(c1)OCCO2 (stereo unspecified)	11	85	1	/	0	-2
COCCn1c(C)cc(C(=O)CSc2nc(C)nc3sc4c(c23)CCC4)c1C	2	74	2	-24	-9	-2
CC(C)(C)c1cc(Cc2ccccc2)[nH]n1	-1	/	4	-8	2	1
CN(C)CC1(c2ccccc2)CCCC1	1	25*	8	/	1	-2
COC(=O)c1cc(=O)n(CCc2ccc(OC)c(OC)c2)c(=Nc2ccc(F)c(Cl)c2)s1	/	/	/	-6	/	/
CSc1nsc(SC)c1C(=O)N1CCN(S(=O)(=O)c2ccc(C)cc2)C1C (stereo unspecified)	-2	44*	-5	9	4	-4
Cc1[nH]nc2c1C(c1ccc(F)cc1)C(C#N)=C(N)O2 (stereo unspecified)	3	99	2	/	-3	-3
SMILES	ROCK2 inh	SK-BR-3 tox 24h	PKA kinase inh	mHtt clearance	Hsp90 block	MMP13 inh
Nc1ccc2ncccc2c1	3	100	6	53	70*	-6
CC(=O)c1cccc(NC(=O)CSc2nnc(-c3ccc(S(=O)(=O)N4CCCC4)cc3)o2)c1	-2	143	3	/	61*	4
CC(=O)n1cc(-c2ccncc2)c2ccccc21	61*	/	26*	/	-3	-2
CCc1ccc(N=c2c([N+](=O)[O-])nn(-c3ccccc3)n2O)cc1	/	/	/	71*	/	/
CCOc1ccccc1NC(=O)CCSc1nc2n[nH]c(C)c2c(=N)n1-c1ccccc1Cl	/	/	8	/	5	-2
CS(=O)(=O)N1CCc2cc(C(=O)OCC(=O)c3ccccc3)ccc21	/	/	10	/	-2	15*
c1ccc2[nH]c(SCc3ccc(-c4nnco4)cc3)nc2c1	-1	/	-3	32	94*	2
O=C(CCCC(=O)N1CCc2ccccc21)N1CCc2ccccc21	0	109	3	/	-7	-3
Cc1ccc(NC2=NC(=S)N(CC#N)C23CCCCC3)cc1	/	/	/	-14	/	/
Cc1nnc2sc(-c3cccc(NC(=O)c4ccc(-c5cccc(Cl)c5)o4)c3)nn12	5	80	6	27	-1	0
COc1ccc(Nc2ccnc3ccccc23)cc1	4	/	11	91*	2	0
CCSCCOC(=O)C1=C(C)NC(=O)NC1c1ccc2c(c1)OCO2 (stereo unspecified)	-2	/	-13	/	1	5
